Assay outcomes deposited in PubChem by University of Kansas High Throughput Screening Laboratory.
Hits are enriched below; roughly 3.5% of the tested compounds scored in any of these assays.
mHTT-CaM PPI inh: disrupts binding of mutant huntingtin to calmodulin; P42858; AlphaScreen His-mHTT/GST-CaM binding, luminescence; inhibition, % at 15 µM; 190,000 compounds, 3.6% hits; AID 1671202;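 further: 0% = both proteins with DMSO and 100% = one protein alone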
Pf apPOL inh: Pf-apPOL DNA polymerase inhibition. Recombinant Pf-apPOL, molecular beacon fluorescence, 1.5 h. inhibition, % at 10 µM. 210,000 compounds, 0.25% hits
The depositor's hits bear a star; · = not tested or not shown; ! = not active in a repeat. No stated cut-off is given here; in the data, active means inhibition above about 50%; inactive means the rest.

SMILES	mHTT-CaM PPI inh	Pf apPOL inh
COc1ccc(CNCc2ccc3c(c2)OCO3)cc1Br	-1.0	5.0
CC(O)(CNC(=O)c1ccc(Cl)s1)c1ccco1 (stereo unspecified)	-9.1	-1.8
Cc1nc2c(C(=O)NCc3ccccc3Cl)cnn2c(C)c1Cc1ccccc1F	10.0	2.1
O=C(NCc1ccccc1)N1CCC(n2c(-c3ccoc3)nc3cccnc32)C1 (stereo unspecified)	8.2	0.8
COc1cccc(C(=O)N2CCN(C(=O)c3ccc(-c4ccccc4)cc3)CC2)c1OC	51.9*	6.5
O=C(NC1CCCC1)c1ccc2ncc3c(=O)n(-c4ccc(F)cc4)[nH]c3c2c1	3.3	0.3
CCOc1cccc(N2C(=O)NC(=O)/C(=C\c3ccc(Oc4ccc([N+](=O)[O-])cn4)cc3)C2=O)c1	50.0*	-6.9
CC(C)(C)C(=O)N1CCN(CC(F)(F)F)CC1	-1.6	-2.7
Cc1cc(C)nc(NC(c2ccco2)c2ccc3cccnc3c2O)n1 (stereo unspecified)	100.0*	-3.2
Cc1ccc2[nH]c3c(c2c1)CCC1C3=NNC1c1ccco1 (stereo unspecified)	79.0*	-4.4
COc1cc(C2NCCc3cc(O)c(O)cc32)ccc1O (stereo unspecified)	-2.6	2.3
COc1ccc(-c2noc(C3CCN(CC(=O)Nc4ccccc4C)CC3)n2)cc1	66.0*	-1.5
CN(C)c1cccc(C(=O)N2CCc3c(c(C(=O)NCc4ccccc4)nn3C)C2)c1	50.5*	-5.4
O=C1CCCC2=C1C(c1cc([N+](=O)[O-])ccc1O)C1=C(CCCC1=O)N2	-1.0	-7.7
O=C(Nc1nc2ccccc2[nH]1)c1ccc(-n2ccnc2)nn1	94.1*	-0.1
O=C(Nc1cnc(N2CCCCC2)nc1)c1ccc(Br)o1	-5.6	-1.6
Cc1ccc(NC(=O)Cn2cnc3c(-c4ccc(F)cc4)csc3c2=O)cc1C	-12.0	1.2
C=CCc1cccc(C2Nc3ccccc3C(=O)N2O)c1O (stereo unspecified)	28.0	57.4*
C[C@@]12CCC=C[C@H]1[C@H](c1ccc(C(F)(F)F)cc1)N(Cc1ccccc1)C2=O	82.8*	-2.3
O=C(COc1ccc(F)cc1F)NCCOc1ccc(F)cc1	-19.6	-5.8
CCc1nc(SCC(=O)c2ccc(OC)c([N+](=O)[O-])c2)n[nH]1	-1.9	-5.4
O=C1COc2ccc(Cl)cc2O1	-8.9	·
COc1cc(C=C2Oc3c(ccc(O)c3CN(C)C)C2=O)cc(OC)c1OC	-2.1	-29.5
O=C1c2ccccc2C(=O)c2c1oc1c3c(ccc21)OCN(C1CCS(=O)(=O)C1)C3 (stereo unspecified)	90.7*	69.0*!
CCc1ccc(S(=O)(=O)Nc2ccc(O)cc2)cc1	0.7	-6.5
SMILES	mHTT-CaM PPI inh	Pf apPOL inh
COc1cccc(CNC(=O)c2cc3c(n2C)CCN(Cc2cccc(F)c2)C3)c1	42.4	1.2
Cc1ccc(C(NC(=O)Cc2cc3ccccc3[nH]2)C(=O)Nc2ccc3c(c2)OCCO3)cc1 (stereo unspecified)	53.0*	-4.7
COc1ccccc1CNC(=O)C1CCN(c2cn[nH]c(=O)c2)CC1	3.6	0.9
CCc1ccccc1NC(=O)COc1ccc(Cl)cc1Cl	-9.2	-0.2
COc1cc(C2Nc3ccc([N+](=O)[O-])cc3C3C=CCC32)cc(OC)c1OC (stereo unspecified)	71.0*	2.1
CCOc1ccccc1C(=O)N1CCC2(CC1)Nc1ccccc1-n1cccc12	16.4	-3.6
O=C(O)c1cccc(N=Cc2cc(Cl)cc([N+](=O)[O-])c2O)c1	9.0	2.5
COc1ccc(C(CCN2CCN(c3ccccc3)CC2)c2c(OC)cc(OC)c3c(-c4ccccc4)cc(=O)oc23)cc1 (stereo unspecified)	29.5	-0.6
Cn1c(=O)c2c(-c3ccccc3)n(Cc3ccccc3)cc2n(C)c1=O	18.0	-8.6
CC(NC(=O)c1cc(=O)n(C)c(=O)n1C)C12CC3CC(CC(C3)C1)C2 (stereo unspecified)	-2.9	·
COc1ccc(C(=O)N2CCc3c(c(C(=O)NCc4ccccc4)nn3C)C2)cc1OC	75.1*	-9.9
COc1ccc(CCC(=O)Nc2ccc3ncnc(N4CCCCC4)c3c2)cc1	19.0	-5.2
COc1cccc(NC(=O)c2cc3n(n2)C(C(F)(F)F)CC(c2ccco2)N3)c1 (stereo unspecified)	-3.2	-4.9
Cn1cc(C(=O)O)cc([N+](=O)[O-])c1=O	-0.8	-3.6
CC(=O)Nc1ccc(-c2noc(C3CCN(C(=O)c4ccc(C)cc4C)CC3)n2)cc1	29.1	-1.0
Cc1ccc(-c2cc([C@H]3[C@@H]4C=CCC[C@@]4(C)C(=O)N3Cc3ccccc3)ccc2F)cc1	17.5	-0.7
Cc1nnsc1C(=O)N1CCN(c2ccc(F)cc2)CC1	·	2.8
O=C(Nc1nc(-c2ccccn2)cs1)c1nc2ccccc2s1	100.0*	-75.8
O=S(=O)(NCCCc1nc2ccccc2[nH]1)c1ccc(Cl)cc1	-2.0	-7.4
CC(Oc1ccccc1F)C(=O)NCCN1CCCCC1 (stereo unspecified)	-1.0	-2.9
O=C(Cc1nc(-c2cnccn2)n[nH]1)NCc1ccccc1	24.5	4.0
O=[N+]([O-])c1ccccc1C=Nc1ccc2nc(-c3ccccc3)[nH]c2c1	32.0	-10.2
O=C1NC(=Nc2ccccc2Cl)S/C1=C/c1ccc(F)cc1	76.0*	-4.5
CC1CCN(C(=O)c2nc(-c3ccc(N4CCCCCC4)cc3)no2)CC1	-20.6	-4.2
Cc1ccc(N2CCN(C(=O)C(C)C)C(C)C2=O)cc1C (stereo unspecified)	-2.3	-3.2
SMILES	mHTT-CaM PPI inh	Pf apPOL inh
CN(C)C(=O)c1csc(N2CCN(c3cccc(Cl)c3)CC2)n1	52.9*	-3.8
CC1(C)Nc2ccccc2-c2c1ssc2=Nc1ccc(Cl)cc1Cl	14.8	·
CC1=CC(=NS(=O)(=O)c2cccc([N+](=O)[O-])c2)C=CC1=O	84.0*	-7.1
CN(C)c1ncncc1N1CCC(C(=O)N2CCC(Cc3ccccc3)CC2)CC1	50.5*	-4.0
O[C@H]1CN(CC2CCCCC2)[C@@H](c2ccc(Cl)cc2)C[C@@H]1n1cc(C2CC2)nn1	53.5*	-3.6
Cc1ccc(N(CC(O)CN2C(=O)NC(C)(C)C2=O)S(=O)(=O)c2ccc([N+](=O)[O-])cc2)cc1 (stereo unspecified)	61.0*	-3.1
O=C(CSc1nc2ccccc2[nH]1)c1ccc2c(c1)OCO2	7.7	-1.7
O=C(OC1CCCCC1)c1cc2cc([N+](=O)[O-])ccc2oc1=O	2.0	-8.9
CNc1nccc(N2CCC(CC(=O)N(C)CCc3ccncc3)CC2)n1	0.3	-5.1
Cc1ccc(-c2nn(-c3cc(N4CCNCC4)ccc3[N+](=O)[O-])c(=O)c3ccccc23)cc1C	100.3*	-0.1
CCC(=O)NCc1nc2c(n1C)CN(C(=O)c1cccc(C)c1)CC2	5.6	-1.1
O=C1/C(=C/c2ccc([N+](=O)[O-])cc2)C=C(c2ccccc2)N1c1ccc(F)cc1	18.0	0.1
CS(=O)(=O)Nc1cccc2cccnc12	47.0	-3.5
COc1ccc(-c2c(C)[nH]n3c(=O)cc(-c4ccccc4)nc23)cc1	73.0*	1.7
O=C(Cc1nc(-c2ccccn2)n[nH]1)Nc1ccccc1F	94.5*	-5.7
CCCN(Cc1cc(OC)c(OC)cc1[N+](=O)[O-])CC1CC1	-0.5	3.2
O=C(Nc1nc(-c2ccccc2)cs1)c1ccccc1	-10.0	-4.6
COc1ccc(Nc2nc(-c3cccnc3)nc3ccccc23)cc1	54.4*	-2.6
Cc1ccc(-c2n[nH]c3c2CN(C(=O)c2ccoc2)CC3)cc1	9.8	-9.3
